The record followed here is PubChem BioAssay.

Molecules are shown by their SMILES. The source made the active and inactive calls. Unless noted, no rule for the calls is given here.

Experiment [1] is described as follows: compounds binding Alexa647 anti-His antibody – biochemical, small-molecule microarray, 635 nm fluorescence, artefact control for SMM control protein annotation, primary screen (AID 1128).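 Also: score merges feature fluorescence with signal-to-noise for each printed compound spot.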 To be noted: higher = more signal.
Experiment [2] relates to Human papillomavirus type 1a E7 protein (residues 1-88). In words: HPV1a E7 small-molecule binders, primary screen, biochemical, small-molecule microarray, residues 1-88, 635 nm (AID 1129). To be noted: small-molecule microarray binding, fluorescence 635 nm; higher = more signal.
The target in experiment [3] is Focal adhesion kinase 1 (Homo sapiens) (UniProt Q05397). In words: PTK2 protein binding on printed compound slides – biochemical, small-molecule microarray, 635/667 nm fluorescence, BSA, DTT, primary screen (AID 1130).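 Also: composite of spot emission at 667 nm and signal to noise over triplicate slides.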 The following applies: 635 nm fluorescence, higher = more signal.
Experiment [4] relates to Fibrinogen (Alexa647-labelled). Briefly: Alexa647-fibrinogen binding to printed small molecules – biochemical, small-molecule microarray, 635/667 nm fluorescence, artefact control for SMM control-protein annotation, profiling panel (AID 1131).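 Also: z-score merges 667 nm fluorescence with per-spot signal-to-noise over triplicate slides.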 To be noted: fibrinogen-A647 binding fluorescence, higher = more signal.
Experiment [5] has as its target Follistatin (Homo sapiens) (UniProt P19883). Briefly: FST protein binding to printed compounds – biochemical, small-molecule microarray, 635/667 nm fluorescence, primary screen (AID 1132). To be noted: 635 nm fluorescence, higher = more signal.
The target in experiment [6] is Fibroblast growth factor 2 (Homo sapiens) (UniProt P09038). Briefly: basic fibroblast growth factor binding to printed compounds – biochemical, small-molecule microarray, 635/667 nm fluorescence, primary screen (AID 1133). To be noted: FGF2, fluorescence 635/667, higher = more signal.
Experiment [7] in a line: JC-1 mitochondrial potential readout, lung cancer cells – cell-based, A549, JC-1 fluorescence, basal, 24 h, 100 nL, profiling panel (AID 1138).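 Also: A549 lung adenocarcinoma cells under basal conditions with no added stimulus; test concentration not given here.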 The following applies: higher = more signal.
Another experiment concerns Lefty1. In words: Lefty1 protein binding to printed compounds – biochemical, small-molecule microarray, 635/667 nm fluorescence, primary screen (AID 1139). The following applies: fluorescence 635/667, higher = more signal.
Experiment [8] deals with wheat germ agglutinin (Triticum aestivum), Alexa647-labelled. In words: Alexa647-WGA lectin binding to printed small molecules – biochemical, small-molecule microarray, 635/667 nm fluorescence, artefact control for SMM control-protein annotation, profiling panel (AID 1140).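 Also: score merges 667 nm feature emission with signal to noise over triplicate slides.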 To be noted: WGA-A647 binding, 635 nm fluorescence, higher = more signal.
For experiment [9], the target named is Luciferin 4-monooxygenase (Photinus pyralis) (UniProt P08659). Briefly: inhibition of purified Photinus pyralis luciferase – biochemical, luminescence, purified enzyme, 2006 set, primary screen (AID 1141).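 Also: cell-free assay with purified firefly luciferase at 100 ng per well in PBS; test concentration not given here.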 The following applies: purified firefly luciferase, SteadyGlo luminescence, 30 min; higher = more signal, called active from +8 up or from −8 down.
Experiment [10] relates to Wnt5a (protein binding on small-molecule microarray). Briefly: small molecules binding Wnt5a protein – biophysical, small-molecule microarray, 635/667 nm fluorescence, primary screen (AID 1142).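 Also: fluorescence read at 667 nm with signal to noise per printed feature.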 The following applies: 635 nm fluorescence, higher = more signal.
Experiment [11] in a line: ATP-based viability of Huh7 replicon cells – cell-based, CellTiter-Glo luminescence, basal, 48 h, cytotoxicity control for HCV replication inhibitor project, primary screen (AID 1143).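 Also: Huh7 hepatoma cells carrying a hepatitis C replication reporter with no stimulus; test concentration not given here.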 To be noted: higher = more signal, called active from +8 up or from −8 down. Background: A replicon is a self-replicating genome or part of one, used to study replication in cells.
Experiment [12] can be described thus: Pseudomonas biofilm growth suppression – PAO1 strain, BacTiter-Glo luminescence, LB-PBS, primary screen (AID 1144). The following applies: P. aeruginosa PAO1 biofilm, 12 h, higher = more signal.
A short description of experiment [13]: basal CRE-LacZ reporter activity in PC12 – cell-based, unstimulated, primary screen (AID 1145). To be noted: no forskolin, luminescence, 4.5 h, higher = more signal, called active from +8 up or from −8 down.
Experiment [14] can be described thus: forskolin-driven CRE-LacZ activity in PC12 – cell-based, CRE-LacZ reporter, forskolin-stimulated, primary screen (AID 1146).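 Also: PC12 cells with 6xCRE LacZ reporter stimulated by forskolin 10 µM; beta-galactosidase reporter signal reflecting CREB driven transcription.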 To be noted: luminescence, 4.5 h, higher = more signal, called active from +8 up or from −8 down.
The target in experiment [15] is Streptavidin (Streptomyces avidinii) (UniProt P22629). Briefly: compounds binding control protein streptavidin – biophysical, small-molecule microarray, 635/667 nm fluorescence, artefact control for SMM compound annotation, primary screen (AID 1147).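 Also: signal reflects streptavidin binding to arrayed compounds as a control protein.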 To be noted: higher = more signal.
The nature of experiment [16]: probe aInhba binding on compound microarray – biochemical, small-molecule microarray, 635/667 nm fluorescence, primary screen (AID 1148).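 Also: score merges 667nm spot fluorescence with signal-to-noise for antibody binding to printed compounds.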 The following applies: higher = more signal.
Experiment [17] has as its target Torsin-1A (Homo sapiens) (UniProt O14656). Briefly: TOR1A wild-type binding on microarray – cell lysate, small-molecule microarray, lysate, 635/667 nm, primary screen (AID 1149). To be noted: COS7 hTOR1A-WT lysate, 635 nm fluorescence, higher = more signal.
The target is the same in experiment [18]. Briefly: torsin A mutant lysate binding on microarrays – cell lysate, small-molecule microarray, COS7 lysate, 635/667 nm fluorescence, primary screen (AID 1150).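 Also: score pools 667 nm emission and signal to noise measuring lysate protein binding.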 To be noted: COS7 hTOR1A mutant lysate, 635 nm fluorescence, higher = more signal.
Experiment [19] deals with Sonic hedgehog protein (Shh). Briefly: Sonic hedgehog microarray binding compounds – biochemical, small-molecule microarray, 635/667 nm fluorescence, primary screen (AID 1151).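 Also: Shh protein binding to compounds spotted on small-molecule microarray slides; score combines spot fluorescence intensity with signal-to-noise across triplicate slides.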 To be noted: 635 nm fluorescence, higher = more signal.

Chain of Follistatin (Homo sapiens) (P19883 whole entry, looked up): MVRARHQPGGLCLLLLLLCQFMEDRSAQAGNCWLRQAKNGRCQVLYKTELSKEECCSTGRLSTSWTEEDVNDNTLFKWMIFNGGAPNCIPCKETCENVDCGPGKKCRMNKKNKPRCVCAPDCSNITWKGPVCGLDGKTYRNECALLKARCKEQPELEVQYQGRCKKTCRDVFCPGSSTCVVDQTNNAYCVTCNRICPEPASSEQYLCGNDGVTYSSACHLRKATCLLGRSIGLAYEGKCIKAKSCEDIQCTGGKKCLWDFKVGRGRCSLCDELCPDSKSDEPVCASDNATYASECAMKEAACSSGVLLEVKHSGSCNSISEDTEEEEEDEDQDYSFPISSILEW
Chain of Torsin-1A (Homo sapiens) (O14656 whole entry, looked up): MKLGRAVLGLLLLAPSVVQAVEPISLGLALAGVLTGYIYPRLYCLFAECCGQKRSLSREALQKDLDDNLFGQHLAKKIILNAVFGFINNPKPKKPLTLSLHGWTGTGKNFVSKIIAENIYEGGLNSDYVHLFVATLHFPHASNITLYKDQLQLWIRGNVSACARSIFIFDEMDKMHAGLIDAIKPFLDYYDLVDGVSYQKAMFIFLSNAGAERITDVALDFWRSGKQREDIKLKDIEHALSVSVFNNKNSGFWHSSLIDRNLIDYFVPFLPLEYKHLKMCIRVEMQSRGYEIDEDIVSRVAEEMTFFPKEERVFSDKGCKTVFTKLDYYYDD
Chain of Fibroblast growth factor 2 (Homo sapiens) (P09038 whole entry, looked up): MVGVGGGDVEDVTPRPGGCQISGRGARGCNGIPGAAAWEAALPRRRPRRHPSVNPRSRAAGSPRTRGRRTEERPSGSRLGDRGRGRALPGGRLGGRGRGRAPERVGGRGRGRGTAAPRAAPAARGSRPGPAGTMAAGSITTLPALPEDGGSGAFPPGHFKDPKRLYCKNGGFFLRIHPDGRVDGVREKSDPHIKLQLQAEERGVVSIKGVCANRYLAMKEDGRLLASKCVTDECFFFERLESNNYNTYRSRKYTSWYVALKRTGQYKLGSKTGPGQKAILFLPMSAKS
Chain of Streptavidin (Streptomyces avidinii) (P22629 whole entry, looked up): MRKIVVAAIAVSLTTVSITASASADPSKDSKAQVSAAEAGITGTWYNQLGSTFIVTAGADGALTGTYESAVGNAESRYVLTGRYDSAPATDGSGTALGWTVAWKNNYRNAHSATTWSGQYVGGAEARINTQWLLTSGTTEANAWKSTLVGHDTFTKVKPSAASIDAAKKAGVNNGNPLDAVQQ
Chain of Luciferin 4-monooxygenase (Photinus pyralis) (P08659 whole entry, looked up): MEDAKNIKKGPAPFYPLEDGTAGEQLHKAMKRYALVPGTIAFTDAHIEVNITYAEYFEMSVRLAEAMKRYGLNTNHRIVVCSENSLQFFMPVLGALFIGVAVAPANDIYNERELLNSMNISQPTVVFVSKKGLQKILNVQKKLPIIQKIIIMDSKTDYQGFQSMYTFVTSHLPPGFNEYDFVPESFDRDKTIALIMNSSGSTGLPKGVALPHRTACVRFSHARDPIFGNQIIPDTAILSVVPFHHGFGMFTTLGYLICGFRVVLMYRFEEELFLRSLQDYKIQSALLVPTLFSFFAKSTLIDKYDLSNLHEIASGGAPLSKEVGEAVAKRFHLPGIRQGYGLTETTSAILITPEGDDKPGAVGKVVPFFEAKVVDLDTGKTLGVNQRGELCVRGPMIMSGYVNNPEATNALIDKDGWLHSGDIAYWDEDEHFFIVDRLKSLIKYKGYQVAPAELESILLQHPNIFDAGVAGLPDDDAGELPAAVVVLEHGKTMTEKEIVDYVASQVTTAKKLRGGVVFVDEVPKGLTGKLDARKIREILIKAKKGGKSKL
Chain of Focal adhesion kinase 1 (Homo sapiens) (Q05397 whole entry, looked up): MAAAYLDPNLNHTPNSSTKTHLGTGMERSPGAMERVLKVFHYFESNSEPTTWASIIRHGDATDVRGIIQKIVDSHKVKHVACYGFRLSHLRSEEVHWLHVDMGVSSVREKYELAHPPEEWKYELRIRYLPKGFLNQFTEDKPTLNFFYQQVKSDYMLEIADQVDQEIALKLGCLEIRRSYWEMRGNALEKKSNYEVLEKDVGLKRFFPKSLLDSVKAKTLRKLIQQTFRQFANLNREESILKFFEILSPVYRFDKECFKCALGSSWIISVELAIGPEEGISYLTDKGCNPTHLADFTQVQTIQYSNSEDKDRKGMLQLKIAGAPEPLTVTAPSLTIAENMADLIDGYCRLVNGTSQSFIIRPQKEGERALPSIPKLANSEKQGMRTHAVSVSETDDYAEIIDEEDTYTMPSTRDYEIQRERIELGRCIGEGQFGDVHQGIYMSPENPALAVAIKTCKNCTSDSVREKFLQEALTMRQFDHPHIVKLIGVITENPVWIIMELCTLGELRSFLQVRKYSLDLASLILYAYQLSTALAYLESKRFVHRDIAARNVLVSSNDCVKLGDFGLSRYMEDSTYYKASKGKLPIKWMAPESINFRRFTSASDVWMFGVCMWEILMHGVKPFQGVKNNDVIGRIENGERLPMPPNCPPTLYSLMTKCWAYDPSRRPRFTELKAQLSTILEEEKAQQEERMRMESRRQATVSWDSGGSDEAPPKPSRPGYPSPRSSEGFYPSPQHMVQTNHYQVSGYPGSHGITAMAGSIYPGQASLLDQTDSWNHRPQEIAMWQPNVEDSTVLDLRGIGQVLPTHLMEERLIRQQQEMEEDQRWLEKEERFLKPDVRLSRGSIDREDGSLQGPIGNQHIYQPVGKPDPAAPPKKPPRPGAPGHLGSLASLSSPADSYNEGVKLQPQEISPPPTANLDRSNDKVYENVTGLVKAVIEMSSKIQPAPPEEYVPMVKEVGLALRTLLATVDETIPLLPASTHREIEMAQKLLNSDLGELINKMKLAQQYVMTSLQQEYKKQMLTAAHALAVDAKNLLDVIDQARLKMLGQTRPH

For the compound `COc1ccc(OC[C@H]2Cc3c(-c4ccccc4)nc4c(c3CO2)CN(CCOc2ccccc2)CC4)cc1`, the composite z-score stood at 1.78 in [1]; 0.928 in experiment [2]; 0.169 in [3]; 0.811 in experiment [4]; 0.923 in experiment [5]; 0.596 in [6]. For the same compound, the composite z-score in the experiment on Lefty1 was 1.25; in experiment [8] it was 0.387; in experiment [10] it was 0.133; in [15], 0.633; in experiment [16], 0.109; in the experiment with Torsin-1A (Homo sapiens) [17] it was 0.086. Further, the figures for the composite z-score (with Torsin-1A (Homo sapiens) [18]; in experiment [19]) were 0.534 and 1.37, respectively. Besides, the z-score was 0.774 in experiment [7]; -0.356 (inactive) in [9]; -3.41 (inactive) in [11]; -1.27 (inactive) in experiment [12]; 5.99 (inactive) in experiment [13]; -1.02 (inactive) in [14].

On to `CCOC(=O)[C@H](CC(C)C)NC(=O)CCC1CC(OC(=O)NCc2cccc3ccccc23)CC2(CCCC(COC(=O)NCCc3ccccc3OC)O2)O1` (stereo not given in full), for which the composite z-score in [1] turned out to be 1.02; in experiment [2], 1.12; in experiment [3], 0.0969; in experiment [4], 0.949; in [5], 0.583; in experiment [6], 0.485. Besides, the composite z-score in the experiment with Lefty1 was 1.5; in [8], 0.225; in experiment [10], -0.0588; in experiment [15] it was 0.556; in [16], -0.217; with Torsin-1A (Homo sapiens) [17] it was 0.203. Further, the values for the composite z-score (in the experiment with Torsin-1A (Homo sapiens) [18]; in [19]) were 0.408 and 1.07, respectively. The z-score was 0.041 in experiment [7]; 0.755 (inactive) in [9]; -1.86 (inactive) in experiment [11]; 0.6 (inactive) in [12]; -0.44 (inactive) in experiment [13]; 0.0744 (inactive) in experiment [14].

As for `CCN1C(=O)[C@H]2[C@H]3[C@H](O)[C@H](O)CC(=NOCc4ccccc4)[C@@H]3CC[C@H]2C1=O`, the composite z-score in experiment [1] was 0.119; in experiment [2], 0.65; in experiment [3], -0.0096; in experiment [4], 0.306; in [5], 0.276; in experiment [6], 0.232. Also, the composite z-score was 0.538 in the experiment with Lefty1; 0.0953 in experiment [8]; -0.0713 in experiment [10]; -0.0346 in experiment [15]; -0.0575 in [16]; 0.962 in the experiment with Torsin-1A (Homo sapiens) [17]. Further, the composite z-score was determined as 0.236 with Torsin-1A (Homo sapiens) [18] and 0.531 in [19]. Besides, the z-score was 1.89 in [7]; -1.23 (inactive) in experiment [9]; -0.672 (inactive) in [11]; 0.855 (inactive) in [12]; 1.42 (inactive) in experiment [13]; 0.479 (inactive) in experiment [14].

`Cn1c(=O)n2n(c1=O)[C@H]1[C@H](O)[C@@H]3O[C@@H]3C(=NOC[C@@H](O)COCc3ccco3)[C@H]1CC2`: the composite z-score in experiment [1] was -0.272; in [2], 0.722; in experiment [3], 0.0225; in experiment [4] it was 0.617; in experiment [5], 0.357; in experiment [6], 0.468. In addition, the composite z-score in the experiment on Lefty1 is 0.777; in experiment [8], -0.0253; in experiment [10], 0.0562; in experiment [15], 0.548; in experiment [16] it was 0.0345; with Torsin-1A (Homo sapiens) [17] it was 0.547. In addition, the values for the composite z-score (with Torsin-1A (Homo sapiens) [18]; in experiment [19]) were 0.266 and 0.582, respectively. Further, the z-score in experiment [7] was 0.596; in experiment [9], -0.508 (inactive); in experiment [11], -0.0843 (inactive); in experiment [12] it was 0.0712 (inactive); in experiment [13], 0.248 (inactive); in experiment [14], 0.496 (inactive).
